Assay in all cases: protein-binding microarray (PBM); PBM: ~300 nM protein, 6 mM HEPES pH 7.8, 80 mM KCl, 0.5 mM EDTA, 0.5 mM EGTA, 6% glycerol, 35 ng/ul poly-dIdC, 1% milk, 1 h, room temperature; Ap Aiptasia and Nv Nematostella (sea anemones) / Co Capsaspora / Aq Amphimedon (sponge) / Dm Drosophila / Hu human; RHD is the Rel homology domain; high values mean tight binding
Common to all, as to details: dsDNA, one strand shown

In test [1] the target is T1, GST-Ap-NF-kB RHD (Exaiptasia pallida (Aiptasia), UniProt A0A913YAJ5 2-422).
T1 sequence: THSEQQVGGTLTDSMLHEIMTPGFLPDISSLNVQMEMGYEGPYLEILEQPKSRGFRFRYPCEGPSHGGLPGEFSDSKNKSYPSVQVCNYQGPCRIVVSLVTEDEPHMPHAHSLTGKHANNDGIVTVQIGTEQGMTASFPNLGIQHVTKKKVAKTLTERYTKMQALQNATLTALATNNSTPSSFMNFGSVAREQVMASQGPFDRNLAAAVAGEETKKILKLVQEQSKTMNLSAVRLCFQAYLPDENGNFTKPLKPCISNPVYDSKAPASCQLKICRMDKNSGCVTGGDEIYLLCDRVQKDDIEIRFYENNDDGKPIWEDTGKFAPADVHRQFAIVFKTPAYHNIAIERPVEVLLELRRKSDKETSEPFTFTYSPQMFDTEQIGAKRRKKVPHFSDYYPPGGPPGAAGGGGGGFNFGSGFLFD

For test [2], the target named is T2, GST-Nv-NF-kB (Cys allele) (Nematostella vectensis, UniProt E5G601 2-411).
T2 sequence: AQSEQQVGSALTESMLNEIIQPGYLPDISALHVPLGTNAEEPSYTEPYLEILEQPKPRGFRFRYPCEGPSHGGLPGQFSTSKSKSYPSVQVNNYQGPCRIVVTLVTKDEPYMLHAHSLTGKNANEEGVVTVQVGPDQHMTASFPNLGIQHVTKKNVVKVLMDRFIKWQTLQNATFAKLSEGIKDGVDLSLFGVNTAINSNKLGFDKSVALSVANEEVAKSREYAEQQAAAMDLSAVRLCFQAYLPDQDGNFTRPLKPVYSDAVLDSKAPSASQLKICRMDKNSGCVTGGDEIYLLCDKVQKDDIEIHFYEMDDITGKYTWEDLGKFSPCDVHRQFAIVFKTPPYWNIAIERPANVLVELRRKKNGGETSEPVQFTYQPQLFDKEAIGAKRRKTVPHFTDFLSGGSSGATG

Test [3] concerns the target T3, GST-Co-NF-kB (Capsaspora owczarzaki, UniProt F1ARL5 200-546).
T3 sequence: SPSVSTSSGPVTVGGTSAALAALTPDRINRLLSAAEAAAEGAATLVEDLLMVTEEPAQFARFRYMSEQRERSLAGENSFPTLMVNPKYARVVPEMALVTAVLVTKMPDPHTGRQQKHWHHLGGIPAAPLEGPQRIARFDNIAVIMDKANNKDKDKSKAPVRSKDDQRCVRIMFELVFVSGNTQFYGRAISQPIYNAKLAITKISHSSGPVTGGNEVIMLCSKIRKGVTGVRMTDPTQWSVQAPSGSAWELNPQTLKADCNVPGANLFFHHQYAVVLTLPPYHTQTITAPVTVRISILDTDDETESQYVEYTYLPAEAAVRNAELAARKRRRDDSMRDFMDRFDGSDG

Test [4] addresses T4, GST-Dm-Relish (Drosophila melanogaster, UniProt Q94527 99-473).
T4 sequence: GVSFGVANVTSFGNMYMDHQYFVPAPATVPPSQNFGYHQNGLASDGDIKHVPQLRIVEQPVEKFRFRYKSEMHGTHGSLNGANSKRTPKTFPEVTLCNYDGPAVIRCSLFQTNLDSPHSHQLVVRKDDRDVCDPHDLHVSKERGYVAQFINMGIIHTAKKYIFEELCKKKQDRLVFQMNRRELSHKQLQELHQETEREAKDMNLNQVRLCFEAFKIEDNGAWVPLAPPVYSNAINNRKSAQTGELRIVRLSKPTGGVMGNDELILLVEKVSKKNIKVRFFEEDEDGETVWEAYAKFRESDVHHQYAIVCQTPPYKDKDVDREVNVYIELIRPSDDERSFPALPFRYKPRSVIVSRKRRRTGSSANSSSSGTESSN

Test [5] deals with T5, GST-Aq-NF-kB (Amphimedon queenslandica, UniProt A9Y5G7 2-389).
T5 sequence: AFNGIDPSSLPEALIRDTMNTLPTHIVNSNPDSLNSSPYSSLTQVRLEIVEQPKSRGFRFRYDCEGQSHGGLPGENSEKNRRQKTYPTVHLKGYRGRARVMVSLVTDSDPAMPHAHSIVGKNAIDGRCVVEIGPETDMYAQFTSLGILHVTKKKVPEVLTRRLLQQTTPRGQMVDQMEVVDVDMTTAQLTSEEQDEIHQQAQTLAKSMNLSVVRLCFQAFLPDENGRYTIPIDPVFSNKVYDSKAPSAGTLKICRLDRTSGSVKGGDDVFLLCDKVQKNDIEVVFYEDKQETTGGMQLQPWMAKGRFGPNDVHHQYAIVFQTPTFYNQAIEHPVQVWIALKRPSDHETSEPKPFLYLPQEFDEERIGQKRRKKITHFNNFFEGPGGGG

Take “CCGATTAACATCAGGGGGAGTGATGATGTTAATCGGGTCTTGATTCGCTTGACGCTGCTG”: the binding signal in test [1] came out at 5.05 z-score; in test [2], 3.63 z-score; in test [3] it was 3.71 z-score; in test [4] it was 1.66 z-score; in test [5] it was 3.44 z-score.
In the same order, the values of “CCGATTAACATCACATATACCCCTGATGTTAATCGGGTCTTGATTCGCTTGACGCTGCTG” are 3.26 z-score, 1.78 z-score, 4.3 z-score, 1.34 z-score and 2.28 z-score.
In the same order, the values of “CCGATTAACATCAGGGGTATAACTGATGTTAATCGGGTCTTGATTCGCTTGACGCTGCTG” are 1.94 z-score, 1.77 z-score, 3.43 z-score, 1.06 z-score and 2.25 z-score.
In the same order, the values of “CCGATTAACATCACATTTTCCCATGATGTTAATCGGGTCTTGATTCGCTTGACGCTGCTG” are 2.42 z-score, 3.68 z-score, 3.98 z-score, 1.33 z-score and 2.13 z-score.
In the case of “CCGATTAACATCATAAGCGGGGATGATGTTAATCGGGTCTTGATTCGCTTGACGCTGCTG”, the binding signal in test [1] was determined as 3.32 z-score; in test [2] it was 3.81 z-score; in test [3] it was 4.81 z-score; in test [4] it was 2.26 z-score; in test [5], 3.7 z-score.
In the same order, the values of “CCGATTAACATCAAATATACCCCTGATGTTAATCGGGTCTTGATTCGCTTGACGCTGCTG” are 4.01 z-score, 3.4 z-score, 5.87 z-score, 2.64 z-score and 4.15 z-score.
For “CCGATTAACATCACACCACCCCCTGATGTTAATCGGGTCTTGATTCGCTTGACGCTGCTG”, the binding signal in test [1] came to 3.79 z-score; in test [2], 2.72 z-score; in test [3], 2.88 z-score; in test [4], 2.4 z-score; in test [5] it was 3.3 z-score.
The matching figures for “CCGATTAACATCACGGATTTCCCTGATGTTAATCGGGTCTTGATTCGCTTGACGCTGCTG”: 3.73 z-score, 5.2 z-score, 3.28 z-score, 5.3 z-score and 5.69 z-score.
With “CCGATTAACATCAAAGTGTCCCCTGATGTTAATCGGGTCTTGATTCGCTTGACGCTGCTG”, the binding signal was found to be 5.38 z-score in test [1]; 4.57 z-score in test [2]; 5.15 z-score in test [3]; 1.98 z-score in test [4]; 4.15 z-score in test [5].
In the same order, the values of “CCGATTAACATCACGGGGAGTCCTGATGTTAATCGGGTCTTGATTCGCTTGACGCTGCTG” are 7.06 z-score, 3.95 z-score, 4.24 z-score, 8.09 z-score and 5.02 z-score.
In the same order, the values of “CCGATTAACATCAGGGGAAGGAATGATGTTAATCGGGTCTTGATTCGCTTGACGCTGCTG” are 3.87 z-score, 5.34 z-score, 6.35 z-score, 3.59 z-score and 4.05 z-score.
In the same order, the values of “CCGATTAACATCAAATAGCCCCCTGATGTTAATCGGGTCTTGATTCGCTTGACGCTGCTG” are 5.01 z-score, 4.8 z-score, 2.9 z-score, 4.26 z-score and 5.62 z-score.
As for “CCGATTAACATCAAAGTACCCCCTGATGTTAATCGGGTCTTGATTCGCTTGACGCTGCTG”, the binding signal in test [1] worked out at 6.74 z-score; in test [2] it was 4.38 z-score; in test [3] it was 6.64 z-score; in test [4], 4.39 z-score; in test [5], 4.52 z-score.

These data come from publication PMC5700166.
